Compounds with a hit are over-represented: about 19% of the library has one in this group of screens.
SARS PLpro yeast: qHTS of Yeast-based Assay for SARS-CoV PLP. S. cerevisiae expressing SARS-CoV PLpro, growth rescue. hit rate 0.19% among 330,000. AID 485353, 2010. Potency, µM (series often up to 32.9 µM), without a hit: top-dose activity, positive = growth rescue, usual class: activators; calls by dose curve; also: potency is read from the fitted curve at half-maximal effect; 0% is about no effect; nearly all actives have a fitted effect of over 55% in size
AMA1 RON2 block: qHTS for Inhibitors of AMA1-RON; Towards Development of Antimalarial Drug Lead: Primary Screen | Plasmodium falciparum AMA1 (3D7) - RON2 peptide interaction | AlphaScreen AMA1-biotinylated RON2 peptide binding | Potency, µM (top dose mostly 58.2 µM), for inactives: top-dose activity change, negative = inhibition, hits mostly inhibitors | hit rate 0.2% among 360,000 | AID 720542, 2013;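 also: potency is read from the fitted curve at half-maximal effect; 0% = vehicle wells and -100% = peptide control; nearly all actives have a fitted effect of over 45% in size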
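AMA1 (3D7) with his tag at 25 nM final met compounds first, then biotinylated RON2 peptide at 25 nM; detection used donor plus acceptor beads, 10 µg/mL apiece, read by AlphaScreen after 30 min at room temperature.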
CHX counter: Cycloheximide Counterscreen for Small Molecule Inhibitors of Shiga Toxin; cell reporter, cycloheximide protein synthesis inhibition counterscreen; AID 2314, 2010; max response, %; hit rate 12% among 300,000; in the data active = max response mostly above about 13%, no sharp cut-off; inactive = mostly below about 14%; also: read at 38.3 µM for the half of the compounds with a filed dose; 0% is about no effect
Pf growth 48h: Primary qHTS for delayed death inhibitors of the malarial parasite plastid, 48 hour incubation. P. falciparum luciferase growth in erythrocytes, 48 h. hit rate 5.9% among 310,000. Potency, µM (highest dose often 28.7 µM), inactives show at the highest dose activity change, negative = inhibition, most hits filed as inhibitors; also: potency is read from the fitted curve at half-maximal effect; % is scaled to controls: 0 for no effect and ±100 for the full control effect
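In quantitative HTS format, infected erythrocytes bearing luciferase-reporter parasites were treated for a single generation at 37 C. Luminescence after adding detection reagent served as the growth measure.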
Shiga toxin inh: A qHTS for Small Molecule Inhibitors of Shiga Toxin; Vero cells, Shiga toxin protein synthesis inhibition reporter; inhibition, % at 38.7 µM; hit rate 9.2% among 290,000; AID 2315, 2010; in the data active = inhibition mostly above about 28%, no sharp cut-off; inactive = mostly below about 43%; also: 0% is about no effect
Pf growth 96h: Primary qHTS for delayed death inhibitors of the malarial parasite plastid, 96 hour incubation. P. falciparum luciferase reporter growth, 96 h. Potency, µM (titrated, usually from 28.7 µM), without a hit: at the top dose activity change, negative = inhibition, most hits filed as inhibitors. hit rate 6.9% among 320,000; also: potency is read from the fitted curve at half-maximal effect; % is scaled to controls: 0 for no effect and ±100 for the full control effect
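Compounds incubated with erythrocytes infected by luciferase-expressing P. falciparum (2% hematocrit, 0.05% parasitemia final) for 96 hours, 37 C in 5% CO2. Growth inhibition scored as decreased luciferase luminescence.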
* hit, by the source's call; ? = inconclusive; · = no result given; [ ] = another dose, or the depositor's remark. Unless noted, calls follow the shape of the dose curve; as a rule, active = well fitted curve in the direction sought with a large enough effect; inconclusive = small, poorly fitted or top-dose-only effect, or another doubt; inactive = no such curve, though single readings can be large; an effect the other way counts as inactive or inconclusive.

SMILES | SARS PLpro yeast | AMA1 RON2 block | CHX counter | Pf growth 48h | Shiga toxin inh | Pf growth 96h
COc1cccc(NC(=S)Nc2ccc(O)cc2)c1 | 0.1% | 19.7% | 32.1* | 20.4% | 79.1* | 64.2%
COc1ccc(C2=NOC(C(=O)NCc3cccs3)C2)cc1OC (stereo not drawn) | 1.7% | -0.5% | -0.9 | · | -9.9 | -28.6%
Cc1cccc(NC(=O)C2CC(=O)NC(Nc3nc4ccccc4s3)=N2)c1 (stereo not drawn) | -31.7% | · | 0.7 | 2.4% | -9.7 | 35.5%
Cc1cc(NC(=O)C(C)C)ncc1NC(=O)c1cccc(F)c1 | 0.2% | -6.9% | -1.5 | -3.8% | -0.4 | ?
CCc1nnc(N/N=C/c2ccc(N3CCC(C)CC3)c([N+](=O)[O-])c2)n1N | -17.0% | ? | -3.3 | ? | -10.0 | -19.2%
CCOC(=O)CCC(=O)Nc1ccc([N+](=O)[O-])cc1C | -0.1% | 1.0% | 0.3 | 11.0% | 12.5 | -26.9%
O=C(O)c1ccc2c(c1)C1C=CCC1C(c1cc3c(cc1Br)OCO3)N2 (stereo not drawn) | -3.9% | ? | -2.2 | 0.7% | -27.7 | ?
Cc1ccc(C(=O)NCC(c2ccco2)N2CCOCC2)cc1 (stereo not drawn) | -3.4% | 6.7% | · | ? | · | 6.57µM*
O=C(Nc1ccc(OC(F)(F)F)cc1)Nc1cccnc1 | -1.6% | 39.5% | 31.5* | ? | 69.5* | 10.4µM*
COc1cccc(NC(=O)CSc2nc3ccccc3c(=O)n2C)c1 | 1.3% | -2.7% | -3.8 | 11.7µM* | -10.2 | ?
Cn1cccc1C(=O)/C(C#N)=C/c1ccc(F)cc1 | 0.0% | -3.3% | 18.6* | · | 32.6 | 1.5%
Clc1ccccc1-c1nc(-c2cccnc2)no1 | · | 25.2% | 24.6* | 51.7% | 83.4* | 58.6%
CCN(CC)C(=O)CSc1nnc(-c2ccccc2)o1 | -5.4% | 6.5% | 35.0 | 104.9% | 81.9 | ·
CC[C@@H]1Cc2[nH][nH]c(=O)c2[C@H](CC(C)C)O1 | · | 4.1% | · | · | · | ·
COc1ccc(/C(C#N)=C/c2cccnc2)cc1 | -2.4% | · | 44.9* | 77.4% | 70.6* | 68.3%
COC(=O)[C@@]12C[C@@H](CC(=O)NCCCN3CCCC3=O)C(=O)N(Cc3ccc4c(c3)OCO4)C1=CCC(C)(C)C2 | · | -6.3% | · | · | · | ·
CC1CCN(C(=O)CSc2n[nH]c(-c3cccs3)n2)CC1 | 0.0% | -0.6% | -1.5 | 8.5% | -0.9 | -9.6%
CCCCCCC(O)(c1ccccc1)C(CN1CCOCC1)c1ccccc1 (stereo not drawn) | -0.9% | -0.2% | 1.2 | 3.29µM* | -10.5 | 2.8%
CNc1ccc(/C=C(\C#N)c2ccccn2)cc1[N+](=O)[O-] | 1.5% | 6.0% | 45.0* | 222.6% | 68.9* | 187.4%
CCOCCCN1C(=O)CN(C2CCCCCC2)C(=O)C1c1ccc(OC)cc1 (stereo not drawn) | -1.0% | -8.5% | -8.0 | ? | -2.1 | 0.828µM*
Cc1ccc(C)c(OCC(=O)Nc2ccc(S(=O)(=O)Nc3onc(C)c3C)cc2)c1 | -5.1% | -3.5% | -3.0 | 24.6% | -1.5 | 26.0%
c1ccc2cc3[nH]c(CN4CCOCC4)nc3cc2c1 | -15.4% | 4.6% | 17.3* | 10.9% | 34.6* | ?
CC(=O)c1ccc(NC(=O)c2cnsn2)cc1 | -1.0% | -12.6% | 31.4* | 114.5% | 81.6* | ?
O=S(=O)(Nc1cccc(-n2cnnn2)c1)c1ccccc1C(F)(F)F | 3.0% | 16.2% | 7.3 | 0.2% | -8.3 | 55.9%
CCOc1ccc2oc(C(=O)N(Cc3nnc(-c4ccccc4Cl)o3)C3CC3)c(C)c2c1 | 4.4% | 53.8% | · | 11.7µM* | · | 8.28µM*
SMILES | SARS PLpro yeast | AMA1 RON2 block | CHX counter | Pf growth 48h | Shiga toxin inh | Pf growth 96h
Cc1ccc2c3c(cccc13)-c1ccccc1C2=O | -24.9% | -31.0% | 27.7* | 31.1% | 14.3 | 306.5%
CCOC(=O)c1c(-n2cccc2)sc2c1CCCC2=O | -9.8% | -10.1% | 5.1 | 4.6% | 8.1 | 2.0%
CC1CCCN(C(=O)c2ccc3c(=O)n4nc(Nc5ccccc5)sc4nc3c2)C1 (stereo not drawn) | · | 0.0% | · | · | · | ·
O=S(=O)(/N=C(/NC(=S)Nc1ccccc1)c1ccccc1)c1ccc(Cl)cc1 | -2.7% | 18.3% | 41.1* | 171.8% | 100.7* | ?
CC(C)(C)c1csc(NC(=O)c2cccnc2)n1 | -7.1% | 0.1% | 12.8* | ? | 16.7 | 14.7µM*
Cc1cc(C)c2c(CN3CCN(Cc4ccccc4)CC3)cc(=O)oc2c1C | -1.2% | -4.6% | -2.3 | ? | -8.1 | ?
Cn1c(=O)n(Cc2ccccc2)c(=O)c2c1nc1n2CCCN1Cc1ccccc1 | 6.1% | 2.4% | -2.4 | ? | -1.0 | ?
NC1=NC2(CCCCC2)N=C(Nc2ccc(Br)cc2)N1 | -7.9% | 24.7% | -5.3 | 1.04µM* | -9.3 | ?
C[N+]12CCC(CC1)C(=C(c1ccccc1)c1ccccc1)C2 | -3.1% | 3.1% | -0.9 | 0.738µM* | 4.1 | 0.586µM*
COc1ccc(CCn2c(C)cc(C(=O)CSc3nnc(N)s3)c2C)cc1 | 0.6% | 3.7% | 8.3 | ? | 1.4 | 9.28µM*
CCN(CC)CCN(C(=O)c1ccc2c(c1)CCCC2)c1nc2c(C)cccc2s1 | -2.6% | -16.3% | -1.9 | 9.28µM* | 3.9 | ?
C/C(N)=C(/C#N)C(=O)COC(=O)c1ccncc1 | -1.2% | -20.0% | -2.1 | 4.3% | -25.3 | ·
CC(Cc1ccc(O)c(O)c1)C(C)Cc1ccc(O)c(O)c1 (stereo not drawn) | · | ? | · | ? | · | 15.1µM*
CCN(Cc1ccncc1)Cc1ccc(OC)cc1OC | 6.2% | 0.0% | 1.4 | -1.6% | 13.3 | -17.7%
COc1cc(/C=N/NC(=O)CN(CCc2ccccc2)S(=O)(=O)c2ccc(NC(C)=O)cc2)cc(OC)c1OC | -1.3% | -5.3% | -1.4 | ? | -8.1 | 40.6%
CCOC(=O)c1ccc(NC(=O)Nc2cc(C)on2)cc1 | 5.5% | 3.3% | 31.6* | ? | 38.6* | ·
N#Cc1cccc(NC(=O)Cn2cnc(S(=O)(=O)N3CCc4ccccc43)c2)c1 | -12.2% | 1.0% | -0.6 | -25.4% | -10.7 | 4.65µM*
CCCS(=O)(=O)NC(=O)C1(C)CCCN(C(=O)c2ccncc2)C1 (stereo not drawn) | · | 3.5% | · | · | · | ·
COCCNC(=S)N1CCc2cc(OC)c(OC)cc2C1COc1ccc(F)cc1 (stereo not drawn) | 1.2% | -10.2% | 7.0 | ? | -15.7 | 35.3%

High-throughput results from PubChem BioAssay.
